Inconclusive results are not listed. Where a call stands in place of a potency, no number is given. Unmarked numbers belong to inactive results. Calls of active or inactive are those of the source. Unless noted, calls follow the shape of the dose curve; as a rule, active = well fitted curve in the direction sought with a large enough effect in the repeat runs; inconclusive = weak or mixed curves; inactive = no such curve, though single readings can be large; an effect the other way counts as inactive or inconclusive.
Tests used:
[1] = qHTS assay to identify small molecule antagonists of the thyroid receptor (TR) signaling pathway - cell viability counter screen (AID 743064); also: nearly all actives have a fitted effect of over 50% in size; also: potency is read from the fitted curve at half-maximal effect
How it was run: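 Fluorescence from CellTiter-Fluor, added after 23.5 h exposure at 37 °C, reported viability of GH3.TRE-Luc cells co-treated with compound and 1 nM T3. Measured in the same wells as the luciferase TR readout.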

[2] = qHTS assay to identify small molecule antagonists of the thyroid receptor (TR) signaling pathway (AID 743065); also: series mostly up to about 70 µM; nearly all actives have a fitted effect of over 55% in size
How it was run: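 Antagonism measured as loss of luciferase signal in GH3 cells stably carrying a TRE-luciferase reporter, co-treated with compound and T3 (1 nM final) for 23.5 h at 37 C. Viability was read in the same well by CellTiter-Fluor.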

[3] = test system: thyroid hormone receptor (rat, GH3 cells); experiment: qHTS assay to identify small molecule agonists of the thyroid receptor (TR) signaling pathway (AID 743066; calls by dose curve)
[4] = qHTS assay to identify small molecule antagonists of the estrogen receptor alpha (ER-alpha) signaling pathway - cell viability counter screen (AID 743074; calls by dose curve;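 also: HEK293 cells carrying ER-alpha-UAS-bla reporter stimulated with 17beta-estradiol; nearly all actives have a fitted effect of over 45% in size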)
Aromatase (Homo sapiens) = Aromatase (Homo sapiens) (UniProt P11511); experiment: qHTS assay to identify aromatase inhibitors (AID 743083); also: series mostly up to about 70 µM; nearly all actives have a fitted effect of over 55% in size
[5] = qHTS assay to identify aromatase inhibitors - cell viability counter screen (AID 743084);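 also: cells stimulated with testosterone during compound exposure; nearly all actives have a fitted effect of over 55% in size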; also: potency is read from the fitted curve at half-maximal effect
[6] = target: Aryl hydrocarbon receptor (Homo sapiens) (UniProt P35869); experiment: qHTS assay to identify small molecule that activate the aryl hydrocarbon receptor (AhR) signaling pathway (AID 743085); also: nearly all actives have a fitted effect of over 15% in size; also: potency is read from the fitted curve at half-maximal effect;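 as to activation: HG2L7.5c1 human HepG2 liver cells with stably integrated DRE-driven firefly reporter; series mostly up to about 70 µM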
How it was run: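 Cell line HG2L7.5c1 (human hepatoma, 20× DRE-luc). Plated, 5 h 37C, compound/DMSO added, 24 h 37C. CellTiter-Fluor 30 min 37C → fluorescence; then ONE-Glo 30 min RT → luminescence.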

[7] = qHTS assay to identify small molecule that activate the aryl hydrocarbon receptor (AhR) signaling pathway - cell viability counter screen (AID 743086);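 also: HepG2 liver cells carrying the AhR DRE luciferase reporter; series mostly up to about 70 µM; nearly all actives have a fitted effect of over 45% in size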
How it was run: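 Cytotoxicity counter screen: CellTiter-Fluor signal (30 min, 37 C) in 4000 HepG2 cells/well carrying the DRE-luciferase reporter, following 24 h compound exposure at 37 C.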

[8] = qHTS assay to identify small molecule antagonists of the peroxisome proliferator-activated receptor gamma (PPARg) signaling pathway - cell viability counter screen (AID 743194); also: nearly all actives have a fitted effect of over 55% in size
How it was run: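 Viability was measured as CellTiter-Glo luminescence in GeneBLAzer PPARg UAS-bla HEK293H cells. These cells had been exposed 17 h at 37 C to compounds together with rosiglitazone at 50 nM final, with the beta-lactamase readout taken in the same wells.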

[9] = qHTS assay for small molecule agonists of the antioxidant response element (ARE) signaling pathway (AID 743202; active = well fitted activation curve with a large enough effect in the signal ratio in the repeat runs, not every such curve was filed as active; the % refers to the signal ratio)
How it was run: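 Quantitative high-throughput format in HepG2 cells bearing an integrated ARE-beta-lactamase reporter. Compound exposure lasted 16 h at 37 C, and fluorescence was read 2 h after adding LiveBLAzer B/G substrate at room temperature.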

[10] = qHTS assay for small molecule agonists of the antioxidant response element (ARE) signaling pathway - cell viability counter screen (AID 743203; calls by dose curve; also: nearly all actives have a fitted effect of over 55% in size)
How it was run: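 Compounds in DMSO were pinned onto ARE-bla HepG2 cells plated 5 hrs earlier at 2,000 cells/well. Sixteen hours later at 37C/5% CO2, CellTiter-Glo was added and luminescence measured after 30 min at room temperature.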

[11] = qHTS assay for small molecule activators of the heat shock response signaling pathway - cell viability counter screen (AID 743209); also: nearly all actives have a fitted effect of over 50% in size
How it was run: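 Counter screen for cytotoxicity in HeLa HSE-bla reporter cells. Treatment was 5 h at 37 C; viability was detected by luminescent ATP assay (CellTiter-Glo) in the same wells as the beta-lactamase read.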

[12] = qHTS assay for small molecule activators of the heat shock response signaling pathway (AID 743210; active = well fitted activation curve with a large enough effect in the signal ratio in the repeat runs, with a control signal flat, not every such curve was filed as active; the % refers to the signal ratio;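 also: HeLa cells with beta-lactamase reporter driven by heat shock elements; series mostly up to about 63 µM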)
How it was run: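 HeLa HSE-bla cells, overnight plating; cpd in DMSO 5 h, 37 C; LiveBLAzer B/G FRET substrate 2.5 h RT; fluorescence intensity read.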

[13] = target: Estrogen receptor (Homo sapiens) (UniProt P03372); experiment: qHTS assay to identify small molecule antagonists of the estrogen receptor alpha (ER-alpha) signaling pathway (AID 743069; active = well fitted curve in the direction sought with a large enough effect in the signal ratio in the repeat runs, not every such curve was filed as active; the % refers to the signal ratio)
How it was run: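 ER-alpha-UAS-bla GripTite HEK293 line; 2% charcoal-stripped FBS overnight; plated, 4 hr 37C/5% CO2; cpd in DMSO + 17beta-estradiol, 18 hr 37C; LiveBLAzer B/G FRET substrate 2 hr RT; fluorescence intensity.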

[14] = target: Estrogen receptor (Homo sapiens) (UniProt P03372); experiment: qHTS assay to identify small molecule agonists of the estrogen receptor alpha (ER-alpha) signaling pathway (AID 743075; calls by dose curve;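 also: HEK293 GripTite cells with ER-alpha and UAS-driven beta-lactamase reporter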)
[15] = qHTS assay to identify small molecule antagonists of the estrogen receptor alpha (ER-alpha) signaling pathway using the BG1 cell line (AID 743080; calls by dose curve;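 also: BG1 cells stimulated with 17beta-estradiol alongside compound; series mostly up to about 70 µM; nearly all actives have a fitted effect of over 25% in size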)
How it was run: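 Seeding, 24 h rest, compound transfer from DMSO, 17beta-estradiol addition, 21.5 h incubation, CellTiter-Fluor (30 min, 37 C), then ONE-Glo (30 min, room temperature): this sequence was run on BG1-Luc-4E2 reporter cells.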

[16] = qHTS assay to identify small molecule antagonists of the estrogen receptor alpha (ER-alpha) signaling pathway using the BG1 cell line - cell viability counter screen (AID 743081);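 also: compound given together with 17beta-estradiol as the ER stimulus; series mostly up to about 70 µM; nearly all actives have a fitted effect of over 45% in size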
[17] = target: Peroxisome proliferator-activated receptor gamma (Homo sapiens) (UniProt P37231); experiment: qHTS assay to identify small molecule agonists of the peroxisome proliferator-activated receptor gamma (PPARg) signaling pathway (AID 743094; active = well fitted activation curve with a large enough effect in the signal ratio in the repeat runs, not every such curve was filed as active; the % refers to the signal ratio)
How it was run: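 Following 5 h plating at 37C, PPARg-bla HEK293H cells receive compound or DMSO for 17 h; fluorescence intensity is recorded after LiveBLAzer B/G loading for 1 h at room temperature.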

[18] = target: Peroxisome proliferator-activated receptor gamma (Homo sapiens) (UniProt P37231); experiment: qHTS assay to identify small molecule antagonists of the peroxisome proliferator-activated receptor gamma (PPARg) signaling pathway (AID 743191; calls by dose curve; also: series mostly up to about 63 µM; nearly all actives have a fitted effect of over 30% in size)
How it was run: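 Beta-lactamase reporter under UAS control in HEK293H PPARg-bla cells; compound treatment 17 h at 37C. Read-out: fluorescence intensity after 1 h room-temperature incubation with LiveBLAzer B/G FRET substrate.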

[19] = target: Estrogen receptor (Homo sapiens) (UniProt P03372); experiment: qHTS assay to identify small molecule agonists of the estrogen receptor alpha (ER-alpha) signaling pathway using the BG1 cell line (AID 743079); also: nearly all actives have a fitted effect of over 20% in size

Chain of Peroxisome proliferator-activated receptor gamma (Homo sapiens) (P37231 whole entry, looked up): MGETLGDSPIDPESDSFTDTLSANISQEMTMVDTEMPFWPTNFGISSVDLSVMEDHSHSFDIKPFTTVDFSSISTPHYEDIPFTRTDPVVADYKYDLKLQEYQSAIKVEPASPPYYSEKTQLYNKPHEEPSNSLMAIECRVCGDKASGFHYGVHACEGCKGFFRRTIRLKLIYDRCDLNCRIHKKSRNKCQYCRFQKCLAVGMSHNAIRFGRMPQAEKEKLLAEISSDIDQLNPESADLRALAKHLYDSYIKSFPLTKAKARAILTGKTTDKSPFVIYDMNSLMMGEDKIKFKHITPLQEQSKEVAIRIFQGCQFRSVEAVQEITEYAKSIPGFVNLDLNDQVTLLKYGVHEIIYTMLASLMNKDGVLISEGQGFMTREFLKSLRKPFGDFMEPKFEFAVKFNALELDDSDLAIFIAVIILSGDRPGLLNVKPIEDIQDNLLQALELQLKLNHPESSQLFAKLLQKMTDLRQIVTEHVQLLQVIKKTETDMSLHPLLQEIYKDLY
Chain of Estrogen receptor (Homo sapiens) (P03372 whole entry, looked up): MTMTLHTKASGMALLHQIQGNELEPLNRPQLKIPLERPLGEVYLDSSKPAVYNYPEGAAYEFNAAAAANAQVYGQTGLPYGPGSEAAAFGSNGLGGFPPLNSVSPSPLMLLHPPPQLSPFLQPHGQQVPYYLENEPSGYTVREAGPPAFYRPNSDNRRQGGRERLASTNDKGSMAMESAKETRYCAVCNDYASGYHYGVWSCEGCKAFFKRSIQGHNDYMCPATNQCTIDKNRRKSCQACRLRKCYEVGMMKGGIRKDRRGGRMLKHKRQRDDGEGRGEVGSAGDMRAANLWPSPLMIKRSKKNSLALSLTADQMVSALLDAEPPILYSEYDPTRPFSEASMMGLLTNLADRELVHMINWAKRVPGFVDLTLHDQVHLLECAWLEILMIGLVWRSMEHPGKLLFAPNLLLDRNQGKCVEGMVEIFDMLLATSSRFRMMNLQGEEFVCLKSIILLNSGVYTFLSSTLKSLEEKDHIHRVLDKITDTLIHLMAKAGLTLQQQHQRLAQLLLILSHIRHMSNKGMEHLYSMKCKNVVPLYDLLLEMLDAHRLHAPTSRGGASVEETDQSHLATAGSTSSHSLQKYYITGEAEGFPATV
Chain of Aromatase (Homo sapiens) (P11511 whole entry, looked up): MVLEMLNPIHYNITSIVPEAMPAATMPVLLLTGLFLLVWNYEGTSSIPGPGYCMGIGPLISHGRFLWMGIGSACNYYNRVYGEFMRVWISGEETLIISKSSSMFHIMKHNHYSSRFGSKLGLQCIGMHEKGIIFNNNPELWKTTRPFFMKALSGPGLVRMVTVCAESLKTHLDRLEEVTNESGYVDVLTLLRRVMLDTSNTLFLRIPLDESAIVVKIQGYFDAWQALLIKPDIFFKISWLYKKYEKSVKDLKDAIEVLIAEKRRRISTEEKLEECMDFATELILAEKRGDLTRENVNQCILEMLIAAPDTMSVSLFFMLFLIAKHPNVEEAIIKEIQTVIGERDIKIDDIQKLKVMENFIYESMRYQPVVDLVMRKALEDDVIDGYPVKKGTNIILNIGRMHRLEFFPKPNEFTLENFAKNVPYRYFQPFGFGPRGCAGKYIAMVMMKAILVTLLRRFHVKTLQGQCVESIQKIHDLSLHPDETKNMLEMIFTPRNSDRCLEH
Chain of Aryl hydrocarbon receptor (Homo sapiens) (P35869 whole entry, looked up): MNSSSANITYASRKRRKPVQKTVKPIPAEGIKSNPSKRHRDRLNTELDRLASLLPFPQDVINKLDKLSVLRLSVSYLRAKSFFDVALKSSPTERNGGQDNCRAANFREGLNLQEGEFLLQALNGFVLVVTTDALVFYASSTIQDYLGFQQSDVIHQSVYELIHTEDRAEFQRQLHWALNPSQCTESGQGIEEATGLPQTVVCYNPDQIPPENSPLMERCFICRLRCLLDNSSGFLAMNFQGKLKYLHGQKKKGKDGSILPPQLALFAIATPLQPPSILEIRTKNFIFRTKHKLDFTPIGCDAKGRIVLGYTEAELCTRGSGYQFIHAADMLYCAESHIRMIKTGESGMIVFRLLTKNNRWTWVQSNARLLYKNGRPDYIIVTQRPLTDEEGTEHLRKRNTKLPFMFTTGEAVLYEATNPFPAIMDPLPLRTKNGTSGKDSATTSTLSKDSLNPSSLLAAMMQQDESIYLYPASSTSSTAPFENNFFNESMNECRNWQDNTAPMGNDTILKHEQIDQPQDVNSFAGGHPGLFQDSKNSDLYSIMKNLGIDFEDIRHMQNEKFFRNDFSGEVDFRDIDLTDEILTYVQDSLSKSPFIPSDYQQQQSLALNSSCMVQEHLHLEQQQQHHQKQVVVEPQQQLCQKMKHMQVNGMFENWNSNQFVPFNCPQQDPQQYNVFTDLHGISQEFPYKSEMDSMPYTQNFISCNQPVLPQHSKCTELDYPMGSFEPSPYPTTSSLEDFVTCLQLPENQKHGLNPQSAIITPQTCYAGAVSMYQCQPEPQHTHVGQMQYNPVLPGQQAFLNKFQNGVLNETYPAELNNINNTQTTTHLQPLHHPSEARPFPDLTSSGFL

C1CCN2C[C@@H]3C[C@@H](CN4CCCC[C@@H]34)[C@H]2C1
Potency [1]: inactive
Potency [2]: inactive
Potency [3]: inactive
Potency [4]: inactive
outcome (Aromatase (Homo sapiens)): inactive
Potency [5]: inactive
Potency [6]: inactive
Potency [7]: inactive
outcome [8]: inactive
Potency [9]: inactive
outcome [10]: inactive
outcome [11]: inactive
outcome [12]: inactive

O=C(Nc1cccc(C2=NCCN2)c1)Nc1cccc(C2=NCCN2)c1
Potency [1]: inactive
Potency [13]: inactive
Potency [4]: inactive
Potency [14]: inactive
outcome [15]: inactive
outcome [16]: inactive
outcome (Aromatase (Homo sapiens)): inactive
Potency [5]: inactive
Potency [6]: inactive
Potency [7]: inactive
outcome [17]: inactive
Potency [18]: inactive
outcome [8]: inactive
Potency [9]: inactive
outcome [10]: inactive
outcome [11]: inactive
outcome [12]: inactive

c1ccc(CNc2ncnc3nc[nH]c23)cc1
Potency [1]: inactive
Potency [2]: inactive
Potency [3]: inactive
Potency [4]: inactive
outcome [16]: inactive
Potency [7]: inactive
outcome [8]: inactive
Potency [9]: inactive
outcome [11]: inactive
outcome [12]: inactive

CC1=NN(c2ccc(S(=O)(=O)O)cc2)C(=O)C1N=Nc1ccccc1 (stereo not drawn)
Potency [2]: inactive
Potency [3]: inactive
Potency [13]: inactive
Potency [4]: inactive
Potency [14]: inactive
Potency [19]: inactive
outcome [15]: inactive
outcome (Aromatase (Homo sapiens)): inactive
Potency [5]: 54.5 µM (active)
Potency [6]: 24.3 µM (active)
outcome [17]: inactive
Potency [18]: inactive
outcome [8]: inactive
outcome [10]: inactive
outcome [11]: inactive
outcome [12]: inactive

O=c1cc(O)c(Cl)c[nH]1
Potency [1]: inactive
Potency [4]: inactive
outcome [16]: inactive
outcome (Aromatase (Homo sapiens)): inactive
Potency [5]: inactive
Potency [6]: inactive
Potency [7]: inactive
outcome [17]: inactive
Potency [18]: inactive
outcome [8]: inactive
outcome [10]: inactive
outcome [11]: inactive
outcome [12]: inactive

Nc1c(NC/C=C\COc2cc(CN3CCCCC3)ccn2)c(=O)c1=O
Potency [1]: 23.7 µM (active)
Potency [4]: inactive
outcome (Aromatase (Homo sapiens)): inactive
Potency [5]: 13.3 µM (active)
outcome [17]: inactive
Potency [18]: inactive
outcome [8]: inactive
outcome [10]: inactive
outcome [11]: inactive
outcome [12]: inactive

CCCCCCCCCOCC1CO1 (stereo not drawn)
Potency [1]: inactive
Potency [2]: inactive
Potency [3]: inactive
Potency [4]: inactive
outcome [16]: inactive
Potency [5]: inactive
Potency [6]: inactive
outcome [17]: inactive
Potency [18]: inactive
outcome [8]: inactive
outcome [10]: inactive
outcome [11]: inactive

NS(=O)(=O)c1ccccc1OC(F)(F)F
Potency [1]: inactive
Potency [4]: inactive
outcome [16]: inactive
outcome (Aromatase (Homo sapiens)): inactive
Potency [5]: inactive
Potency [6]: inactive
Potency [7]: inactive
outcome [17]: inactive
Potency [18]: inactive
outcome [8]: inactive
outcome [10]: inactive
outcome [11]: inactive
outcome [12]: inactive

COc1ccc(OC)c(NC(=O)CC(C)=O)c1
Potency [1]: inactive
Potency [2]: inactive
Potency [3]: inactive
Potency [4]: inactive
outcome [16]: inactive
Potency [7]: inactive
outcome [8]: inactive
Potency [9]: inactive
outcome [11]: inactive
outcome [12]: inactive

O=C(O)C(=O)Nc1cccc(-c2nn[nH]n2)c1
Potency [1]: inactive
Potency [2]: inactive
Potency [3]: inactive
Potency [4]: inactive
outcome (Aromatase (Homo sapiens)): inactive
Potency [5]: inactive
Potency [6]: inactive
Potency [7]: inactive
outcome [17]: inactive
outcome [8]: inactive
Potency [9]: inactive
outcome [10]: inactive
outcome [11]: inactive
outcome [12]: inactive

Reference: PubChem BioAssay (Tox21)
